Laboratory results reported in PubChem BioAssay (Tox21).
Results filed as inconclusive are left out. A call without a number means that no potency is given here. Calls of active or inactive are those of the source. The call rests on the fitted dose curve; in most records, active means well fitted cell-killing curve with a large enough effect in the repeat runs; inconclusive means weak or mixed curves, or effect the other way; inactive means no such curve, though single readings can be large or run the other way.

experiment: qHTS assay to identify small molecule antagonists of the sonic hedgehog signaling (Shh) pathway - cell viability counter screen (AID 1259367); details: NIH/3T3 Gli1-Luc viability, CellTiter-Fluor, 24 h; series mostly up to 92.4 µM; further: nearly all actives have a fitted effect of over 55% in size
Source text: National Center for Advancing Translational Sciences [NCATS]
NIH Chemical Genomics Center [NCGC]
U.S. Environmental Protection Agency [EPA]
National Institutes of Environmental Health Sciences [NIEHS]
National Toxicology Program [NTP]
U.S. Food and Drug Administration [FDA]
The sonic hedgehog (Shh) pathway is essential for normal embryonic development. Dysregulation of the Shh pathway can cause severe developmental defects in organs. Therefore chemicals that interfere with the pathway are potential developmental toxicants. A cell line designated 3T3Gli1-Luc (DMB/OARSA/CFSAN/FDA, Laurel, MD), a NIH/3T3 derived clone containing stably integrated Gli1-Luc reporter is used to detect chemical interference of the Shh pathway, by changes in the expression of the firefly Luc gene under the control of the Gli1 transcriptional response element. This cell line was used to screen Tox21 libraries for identifying and prioritizing the potential developmental toxicants that interfere Shh pathway. Conditioned medium-stimulated mode was used to screen for chemicals inhibiting Shh signaling. The cytotoxicity of the compounds was tested in parallel by measuring the cell viability using CellTiter-Fluor assay system (Promega, Madison, WI) in the same wells.
Tox21 Assay Protocol Summary:
3T3 Gli1-Luc cells were dispensed at 2,000 per well in 5uL of culture medium into white solid bottom 1536-well plates (Greiner Bio-One, Monroe, NC) using a Multidrop Combi (Thermo Scientific, Waltham, MA) dispenser. The assay plates were incubated at 37 C and 5% CO2 for 4hr, and then 23nL of compounds dissolved in DMSO and positive control were transferred using a Pintool station (Wako, San Diego, CA). The compound transfer was followed by the addition of 1ul conditioned medium or assay buffer using two separate tips of Flying Reagent Dispenser (FRD, Aurora Discovery, San Diego, CA). The assay plates were incubated at 37C and 5% CO2 for 24hr. For viability read, after 23hr of compound treatment, 1uL of CellTiter-Fluor reagent (Promega Corporation, Madison, WI) was added to each well of the assay plates using Flying Reagent Dispenser (FRD, Aurora Discovery, San Diego, CA) and incubated the assay plates at 37C for 1hr. The fluorescence signal was quantified using a ViewLux plate reader (Perkin Elmer, Shelton, CT).
Potency means the concentration at half of the fitted maximal effect.

Row | Structure (SMILES) | Potency
1 | CCCCCCCCCCCCC | inactive
2 | CC(=O)N1CCN(c2ccc(O)cc2)CC1 | inactive
3 | CC(C)(C)c1ccc(C=O)cc1 | inactive
4 | CC1=CC[C@H](CC=O)C1(C)C | inactive
5 | CN[C@@H]1[C@H](O)[C@H](NC)[C@H]2O[C@@]3(O)C(=O)C[C@@H](C)O[C@H]3O[C@@H]2[C@H]1O | inactive
6 | CC(C)COC(=O)CCCCC(=O)OCC(C)C | inactive
7 | CC(=O)/C=C/c1ccco1 | inactive
8 | NC(Cc1c[nH]c2ccccc12)C(=O)O (stereo not given) | inactive
9 | CCCCCC1CCCC(=O)O1 (stereo not given) | inactive
10 | OC[C@@H](O)[C@H](O)[C@@H](O)[C@@H](O)CO | inactive
11 | Nc1cc(C(=O)O)ccc1Cl | inactive
12 | CC(C)c1ccccc1O | inactive
13 | O=C(O)CCNC(=O)c1ccccc1 | inactive
14 | COC(/C=C(\C)CCC=C(C)C)OC | inactive
15 | O=c1[nH]c(=O)c2ccccc2o1 | inactive
16 | NCCc1ccn[nH]1 | inactive
17 | CCc1nccnc1C | inactive
18 | Cc1ncc([N+](=O)[O-])n1CC(O)CCl (stereo not given) | inactive
19 | NS(=O)(=O)c1ccccc1OC(F)(F)F | inactive
20 | COc1ccc(/C=N/NC(=O)c2ccncc2)cc1OC | inactive

Row | Structure (SMILES) | Potency
21 | CCNC(=O)/C=C/c1cccc(Br)c1 | inactive
22 | COc1cccc2sc(N)nc12 | inactive
23 | CCOc1ccc(NC(=O)OC(C)C)cc1OCC | inactive
24 | O=S1(=O)CCCC1 | inactive
25 | CC(=O)N(CC(O)CO)c1c(I)c(C(=O)NCC(O)CO)c(I)c(C(=O)NCC(O)CO)c1I (stereo not given) | inactive
26 | C[Si]1(C)N[Si](C)(C)N[Si](C)(C)N1 | inactive
27 | CCC(CO)CO | inactive
28 | Nc1c(NC/C=C\COc2cc(CN3CCCCC3)ccn2)c(=O)c1=O | 5.17 µM (active)
29 | Cc1ccc(C(=O)C(=O)O)cc1C | inactive
30 | Nc1nc(=O)n([C@@H]2O[C@H](CO)[C@@H](O)[C@@H]2F)cc1I | inactive
31 | Cc1nc([N+](=O)[O-])cn1-c1ccc([N+](=O)[O-])cc1 | inactive
32 | CCCO | inactive
33 | CO[Si](CCCCl)(OC)OC | inactive
34 | O=S(=O)(O)c1cc(O)ccc1O | inactive
35 | Cc1ccc2c(c1)c1c3n2CCNC3CCC1 (stereo not given) | inactive
36 | CCCCCCCCCCC | inactive
37 | COc1cc2c(Nc3ccc(Br)cc3F)ncnc2cc1OCC1CCN(C)CC1 | inactive
38 | O=[Si]=O | inactive
39 | CCCCCCCCCCCCOC(C)=O | inactive
40 | C/C=C(\C)C(=O)OCC/C=C\CC | inactive
